Rows were chosen to be rich in hits. Some 1.2% of all compounds tested hit in one or more screens of this group.
Avidin bead fluor – compound fluoresces at 488/530 nm on avidin beads | 220,000 compounds, 0.38% hits | compound fluorescence 488/530 nm, flow cytometry; hits give high values | fluorescence (KMESF) at 10 µM; in the data active = fluorescence above about 47
GSH fluor – GSH bead compound fluorescence profile; GSH beads flow cytometry, compound fluorescence 488/530 nm; hits give high values; fluorescence (KMESF) at 10 µM; 190,000 compounds, 0.25% hits; AID 1776; in the data active = fluorescence above about 89;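 also: glutathione beads carrying GST-tagged Bcl family fusion proteins plus one bare bead set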
RGS16-Gao HTS – modulates binding between human RGS16 and Galphao; 220,000 compounds, 0.38% hits; bead-based flow cytometry RGS16-Galphao binding, fluorescence; actives lie on both sides; AID 1441; binding response (% of control), % at 10 µM;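 also: Galphao activated by GDP with aluminum fluoride before binding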
Target sequence (O15492 whole entry, looked up): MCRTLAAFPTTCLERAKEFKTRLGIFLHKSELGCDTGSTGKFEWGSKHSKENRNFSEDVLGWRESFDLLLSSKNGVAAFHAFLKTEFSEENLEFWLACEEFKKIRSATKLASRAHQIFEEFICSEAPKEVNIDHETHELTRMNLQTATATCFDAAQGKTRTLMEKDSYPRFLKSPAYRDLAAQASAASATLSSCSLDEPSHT
Target sequence (P09471 whole entry, looked up): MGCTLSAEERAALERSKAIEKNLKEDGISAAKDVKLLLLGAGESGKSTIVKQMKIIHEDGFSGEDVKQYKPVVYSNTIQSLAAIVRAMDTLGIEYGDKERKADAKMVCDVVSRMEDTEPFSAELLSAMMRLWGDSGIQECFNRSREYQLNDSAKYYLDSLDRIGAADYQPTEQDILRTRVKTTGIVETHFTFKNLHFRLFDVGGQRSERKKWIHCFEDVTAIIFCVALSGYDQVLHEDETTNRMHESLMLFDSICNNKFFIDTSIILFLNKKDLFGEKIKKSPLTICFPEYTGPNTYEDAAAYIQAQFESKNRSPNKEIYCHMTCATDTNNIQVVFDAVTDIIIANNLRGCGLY
RGS4-Gao reg – human RGS4-Galphao interaction regulation. Multiplexed bead flow cytometry, RGS4-Galphao binding; actives lie on both sides. binding response (% of control), % at 10 µM. P09471. AID 1415. 220,000 compounds, 0.33% hits; in the data active = binding response below about 49% or above about 150%; inactive = in between;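 also: fluorescent Galphao activated with aluminum fluoride binding bead-coupled RGS4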
Target sequence (P09471 whole entry, looked up): as above
RGS8-Gao reg – regulators of human RGS8-Galphao interaction; P09471; multiplexed bead flow cytometry, RGS8-Galphao binding; actives lie on both sides; response (percent of control binding), % at 10 µM; 220,000 compounds, 0.34% hits; in the data active = response below about 60% or above about 140%; inactive = in between;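 also: Galphao activated as the GDP aluminium fluoride complex binding bead-coupled RGS8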
RGS7-Gao reg – modulates binding of RGS7 to human Galphao. binding response (% of control), % at 10 µM. Multiplexed bead flow cytometry; actives lie on both sides. AID 1439. 220,000 compounds, 0.35% hits; in the data active = binding response below about 49% or above about 150%; inconclusive = no clear call, values can overlap the other calls; inactive = in between;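 also: fluorescent Galphao held in activated GDP-AlF4 state binding bead-coupled RGS7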
RGS4-Gao HTS – RGS4-Galphao interaction regulator (human) | shares compounds with RGS16-Gao HTS | multiplexed bead flow cytometry, RGS–Galpha-o binding | RGS4–Galpha-o binding response, % at 10 µM | 1,600 compounds, 99% hits | AID 1504;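 also: fluorescently labeled Galpha-o bound to GDP with aluminium fluoride binding biotinylated RGS beads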
Avidin counter – counter-screen: compounds disrupting biotin binding to avidin beads; shares compounds with RGS16-Gao HTS; AID 1783; streptavidin beads, fluorescein-biotin binding, flow cytometry; inhibition, % at 10 µM; 1,700 tested, under 10 active;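 active = inhibition above 50%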;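 also: median green fluorescence of gated singlet beads compared with DMSO control wells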
RGS8-Gao single – RGS8-Galphao interaction regulation, single point confirmation; binding response (% of control), % at 10 µM; 1,700 compounds, 3% hits; shares compounds with RGS16-Gao HTS; bead-based flow cytometry RGS8-Galphao binding, fluorescence; actives lie on both sides; in the data active = binding response below about 72% or above about 130%; inactive = in between;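 also: Galphao activated as GDP AlF4 complex before binding bead RGS8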
RGS7-Gao confirm – RGS7-Galphao interaction regulation, single point confirmation. 1,700 compounds, 7.8% hits. shares compounds with RGS16-Gao HTS. bead-based flow cytometry RGS7-Galphao binding; actives lie on both sides. response (percent of control binding), % at 10 µM; in the data active = response below about 75% or above about 130%; inactive = in between;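 also: fluorescent Galphao activated with GDP and aluminum fluoride binding bead-coupled RGS7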
RGS16-Gao single – confirmation of regulators of human RGS16-Galphao interaction | shares compounds with RGS16-Gao HTS | bead-based flow cytometry, RGS16-Galphao binding; actives lie on both sides | response (% of control binding), % at 10 µM | 1,700 compounds, 4% hits; in the data active = response below about 74% or above about 130%; inactive = in between;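 also: Galphao activated as the GDP aluminium fluoride complex binding bead-coupled RGS16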
RGS4-Gao confirm – RGS4-Galphao interaction regulation, single point confirmation. shares compounds with RGS16-Gao HTS. RGS4-Galphao binding, multiplexed bead flow cytometry; actives lie on both sides. binding response (% of control), % at 10 µM. 1,700 compounds, 4% hits; in the data active = binding response below about 74% or above about 130%; inactive = in between
RGS19-Gao single – confirmation of regulators of human RGS19-Galphao interaction; shares compounds with RGS16-Gao HTS; bead-based flow cytometry RGS19-Galphao binding; actives lie on both sides; response (percent of control binding), % at 10 µM; 1,700 compounds, 5% hits; AID 1841; in the data active = response below about 50% or above about 160%; inactive = in between
Each line names hits and unclear results; the compound was inactive in the other large screens (follow-up assays come after a bar, where shown); [ ] = remark or other dose. Unless noted, no rule for the calls is given here.

O=c1c2ccccc2nc(/C=C/c2ccc3c(c2)OCO3)n1CCCO	Avidin bead fluor 107, RGS7-Gao reg 168[activator] | RGS4-Gao HTS 109 | Avidin counter inactive | RGS8-Gao single inactive | RGS7-Gao confirm inactive | RGS16-Gao single inactive | RGS4-Gao confirm inactive | RGS19-Gao single inactive
O=C(O)C1C2CCC(C2)C1C(=O)NCc1ccco1 (stereo unspecified)	none
COc1ccc(CN(Cc2cccnc2)S(=O)(=O)c2ccc(-n3cnnn3)c(C)c2)cc1OC	none
O=C(COC(=O)CNC(=O)c1ccc(Br)o1)Nc1ccccc1OC(F)F	none
Nc1ccc(S(=O)(=O)N2CCCC2)cc1Cl	RGS7-Gao reg inconclusive (no result: GSH fluor)
CCN(CC)S(=O)(=O)c1ccc(OC)c(NC(=O)c2cccs2)c1	none
COCC(=O)N(c1ccccc1)C(C)C(=O)OC (stereo unspecified)	none
O=C(CCn1nnc2ccccc21)N1CCN(c2ccccc2)CC1	none (no result: Avidin bead fluor, RGS16-Gao HTS, RGS4-Gao reg, RGS8-Gao reg, RGS7-Gao reg) | Avidin counter inactive | RGS8-Gao single inactive | RGS7-Gao confirm inactive | RGS16-Gao single inactive | RGS4-Gao confirm inactive | RGS19-Gao single inactive
Nc1ccc(N2CCN(C(=O)c3cccs3)CC2)cc1	none
CCOc1ccc(CCNC(=O)c2cc3sccc3n2C)cc1OCC	RGS4-Gao reg 155[activator], RGS8-Gao reg 142[activator] | Avidin counter inactive | RGS8-Gao single inactive | RGS7-Gao confirm inactive | RGS16-Gao single inactive | RGS4-Gao confirm inactive | RGS19-Gao single inactive
C[N+](C)(CC#Cc1ccccc1)CC(=O)c1ccc(Cl)cc1	RGS16-Gao HTS 23 | RGS4-Gao HTS 114 | Avidin counter inactive | RGS8-Gao single inactive | RGS7-Gao confirm inactive | RGS16-Gao single inactive | RGS4-Gao confirm inactive | RGS19-Gao single inactive
Oc1ccc(Nc2nc3ccccc3nc2Nc2ccc(O)cc2)cc1	Avidin bead fluor 80, RGS4-Gao reg 165[activator], RGS7-Gao reg 161[activator] | Avidin counter inactive | RGS8-Gao single inactive | RGS7-Gao confirm inactive | RGS16-Gao single inactive | RGS4-Gao confirm inactive | RGS19-Gao single inactive
Cc1c(C(=O)NC(C)CCc2ccccc2)cccc1[N+](=O)[O-] (stereo unspecified)	none
COc1ccccc1/C=C\C=N\n1c(-c2ccc(Cl)cc2)n[nH]c1=S	RGS16-Gao HTS 7.8, RGS8-Gao reg 58 | RGS4-Gao HTS 88 | Avidin counter inactive | RGS8-Gao single inactive | RGS7-Gao confirm 75 | RGS16-Gao single inactive | RGS4-Gao confirm inactive | RGS19-Gao single inactive
COc1ccc(S(=O)(=O)N2CCC(N3CCCCC3)CC2)cc1	none
CCO[C@@H]1OC(C(=O)NC2CC2)=C[C@H](C2CC2)[C@H]1CCCO	RGS7-Gao reg inconclusive (no result: GSH fluor)
Nc1cccc(CCc2nc3cc4ccccc4cc3[nH]2)c1	RGS16-Gao HTS 8.6 | RGS4-Gao HTS 89 | Avidin counter inactive | RGS8-Gao single inactive | RGS7-Gao confirm inactive | RGS16-Gao single inactive | RGS4-Gao confirm inactive | RGS19-Gao single inactive
Cc1cc(C(=O)OCC(=O)Nc2cccc(S(N)(=O)=O)c2)c2ccccc2n1	RGS7-Gao reg inconclusive (no result: GSH fluor)
COc1ccc(/C=C/C(=O)N2CCN(C)CC2)cc1S(=O)(=O)N1CCCCC1	RGS7-Gao reg inconclusive
COc1ccc(CC(=O)NNC(=O)CSc2nc(C)c(C)c(=O)[nH]2)cc1	none
COCCNC(=O)CN(C(=O)Cn1nnc2ccccc21)c1cc(C)cc(C)c1	Avidin bead fluor 60, RGS7-Gao reg 167[activator] | RGS4-Gao HTS 110 | Avidin counter inactive | RGS8-Gao single inactive | RGS7-Gao confirm inactive | RGS16-Gao single inactive | RGS4-Gao confirm inactive | RGS19-Gao single inactive
CC(=O)Nc1ccccc1C(F)(F)F	RGS4-Gao reg 22, RGS8-Gao reg 48, RGS7-Gao reg inconclusive (no result: GSH fluor) | Avidin counter inactive | RGS8-Gao single inactive | RGS7-Gao confirm inactive | RGS16-Gao single inactive | RGS4-Gao confirm inactive | RGS19-Gao single inactive
NS(=O)(=O)c1ccc(CCNC(=O)COC(=O)CN2C(=O)C3CCCCC3C2=O)cc1 (stereo unspecified)	none
Cc1cccc2[nH]c(CN(C)C(=O)CC3C(=O)NCCN3CC(C)(C)C)nc12 (stereo unspecified)	none
OCCCc1nc2ccccc2[nH]1	none
CCOc1ccc(CC(=O)Nc2ccc(NC(=O)c3ccco3)cc2)cc1OCC	RGS16-Gao HTS 16.4, RGS4-Gao reg 27.9, RGS8-Gao reg 22.9, RGS7-Gao reg 20.2 | Avidin counter inactive | RGS8-Gao single inactive | RGS7-Gao confirm inactive | RGS16-Gao single inactive | RGS4-Gao confirm inactive | RGS19-Gao single inactive
CCOC(CNC(=O)c1cccn2c(=O)c3cc(Cl)ccc3nc12)OCC	RGS7-Gao reg 48 | RGS4-Gao HTS 52 | Avidin counter inactive | RGS8-Gao single inactive | RGS7-Gao confirm inactive | RGS16-Gao single inactive | RGS4-Gao confirm inactive | RGS19-Gao single inactive
C=CCn1c(Cc2ccccc2)n[nH]c1=S	RGS16-Gao HTS 9.3 | RGS4-Gao HTS 95.5 | Avidin counter inactive | RGS8-Gao single inactive | RGS7-Gao confirm inactive | RGS16-Gao single inactive | RGS4-Gao confirm inactive | RGS19-Gao single inactive

Screening results (PubChem BioAssay)
